Measurements as given in PubChem BioAssay (NCATS).
Results filed as inconclusive are left out. Where a call stands in place of a potency, no number is given. Calls of active or inactive are those of the source. Calls follow the shape of the dose curve; as a rule, active = well fitted curve in the direction sought with a large enough effect; inconclusive = small, poorly fitted or top-dose-only effect, or another doubt; inactive = no such curve, though single readings can be large; an effect the other way counts as inactive or inconclusive.

How the values were obtained:
[1] = qHTS of pediatric cancer cell lines to identify multiple opportunities for drug repurposing: Primary screen for LAN-5 cells (AID 1347100)
Procedure, shortened: (§1)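 Viability after 48 h compound treatment at 37C, 500-1,000 cells/well, read as ATP luminescence with CellTiter-Glo. Primary screens used 11-point (MIPE, 0.78 nM-46 µM) or 8-point (NPC, 0.59 nM-46 µM) final concentrations; follow-up screens used 11-point dilutions.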

[2] = qHTS of pediatric cancer cell lines to identify multiple opportunities for drug repurposing: Primary screen for BT-12 cells (AID 1347101); also: nearly all actives have a fitted effect of over 25% in size
Procedure, shortened: (§2)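 Cells (500-1,000/well) rested 5 h, then received compounds for 48 h; metabolically active cells were measured by CellTiter-Glo luminescence. Final concentrations spanned up to 46 µM (MIPE, 11-point) or 0.59 nM-46 µM (NPC, 8-point) in primary screens, 11-point in follow-ups.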

[3] = qHTS of pediatric cancer cell lines to identify multiple opportunities for drug repurposing: Primary screen for Rh18 cells (AID 1347102); also: nearly all actives have a fitted effect of over 65% in size
Procedure, shortened: as §1

[4] = qHTS of pediatric cancer cell lines to identify multiple opportunities for drug repurposing: Primary screen for OHS-50 cells (AID 1347103); also: nearly all actives have a fitted effect of over 40% in size
Procedure, shortened: as §2

[5] = qHTS of pediatric cancer cell lines to identify multiple opportunities for drug repurposing: Primary screen for RD cells (AID 1347104); also: nearly all actives have a fitted effect of over 55% in size
Procedure, shortened: (§3)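 500-1,000 cells/well; 5 h pre-incubation 37 °C/5% CO2; compound pinned; 48 h; CellTiter-Glo, 15 min RT; luminescence. MIPE 11-pt from 0.78 nM, NPC 8-pt from 0.59 nM final. Bortezomib 2.3 µM final as positive control.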

[6] = qHTS of pediatric cancer cell lines to identify multiple opportunities for drug repurposing: Primary screen for MG 63 (6-TG R) cells (AID 1347105); also: nearly all actives have a fitted effect of over 50% in size
Procedure, shortened: as §3

[7] = qHTS of pediatric cancer cell lines to identify multiple opportunities for drug repurposing: Primary screen for control Hh wild type fibroblast cells (AID 1347106);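 also: series mostly up to about 46 µM; a drop in luminescence marks cytotoxicity and a rise apparent proliferation; nearly all actives have a fitted effect of over 55% in size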
Procedure, shortened: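 Cells (500-1,000/well) in growth media were settled 5 h at 37 degrees C, then given compounds for 48 h. Viability was read as CellTiter-Glo luminescence. Primary runs used MIPE at 11 points (0.78 nM-46 µM) and NPC at 8 points (0.59 nM-46 µM); follow-ups used 11 points.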

[8] = qHTS of pediatric cancer cell lines to identify multiple opportunities for drug repurposing: Primary screen for Rh30 cells (AID 1347107); also: series mostly up to about 46 µM; nearly all actives have a fitted effect of over 75% in size
Procedure, shortened: as §1

[9] = qHTS of pediatric cancer cell lines to identify multiple opportunities for drug repurposing: Primary screen for Rh41 cells (AID 1347108);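 also: series mostly up to about 46 µM; luminescence drop marks cytotoxic hits; nearly all actives have a fitted effect of over 70% in size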
Procedure, shortened: as §3

[10] = qHTS of pediatric cancer cell lines to identify multiple opportunities for drug repurposing: Confirmatory screen for A673 cells (AID 1347110); also: nearly all actives have a fitted effect of over 65% in size; also: potency is read from the fitted curve at half-maximal effect
Procedure, shortened: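 A673 cells seeded at 500-1,000 cells/well, rested 5 h, then dosed; primary MIPE 11-point (0.78 nM to 46 µM), NPC (0.59 nM to 46 µM); confirmatory 11-point. CellTiter-Glo luminescence after 48 h.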

[11] = qHTS of pediatric cancer cell lines to identify multiple opportunities for drug repurposing: Confirmatory screen for LAN-5 cells (AID 1347113); also: nearly all actives have a fitted effect of over 65% in size
Procedure, shortened: as §1

[12] = qHTS of pediatric cancer cell lines to identify multiple opportunities for drug repurposing: Confirmatory screen for DAOY cells (AID 1347114); also: nearly all actives have a fitted effect of over 65% in size
Procedure, shortened: (§4)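 Viability measured as metabolically active cells via CellTiter-Glo luminescence following 48 hours of compound exposure, 11-point dilutions in confirmatory testing. 500-1,000 cells/well plated 5 hours before dosing; controls were DMSO and 2.3 µM bortezomib.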

[13] = qHTS of pediatric cancer cell lines to identify multiple opportunities for drug repurposing: Confirmatory screen for control Hh wild type fibroblast cells (AID 1347121); also: nearly all actives have a fitted effect of over 70% in size
Procedure, shortened: as §1

[14] = qHTS of pediatric cancer cell lines to identify multiple opportunities for drug repurposing: Confirmatory screen for Rh41 cells (AID 1347123);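 also: 48 h compound exposure; nearly all actives have a fitted effect of over 60% in size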
Procedure, shortened: as §1

[15] = qHTS of pediatric cancer cell lines to identify multiple opportunities for drug repurposing: Confirmatory screen for NB1643 cells (AID 1347109); also: nearly all actives have a fitted effect of over 45% in size
Procedure, shortened: as §1

[16] = qHTS of pediatric cancer cell lines to identify multiple opportunities for drug repurposing: Confirmatory screen for SK-N-MC cells (AID 1347111);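 also: potency is read from the fitted curve at half-maximal effect; cells exposed to compound for 48 h before the readout; nearly all actives have a fitted effect of over 70% in size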
Procedure, shortened: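 SK-N-MC cells at 500-1,000 cells/well in growth media were pre-incubated 5 h, then exposed to compounds at 11-point dilutions for 48 h at 37 degrees C, 5% CO2. Viability was read as CellTiter-Glo luminescence.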

[17] = qHTS of pediatric cancer cell lines to identify multiple opportunities for drug repurposing: Confirmatory screen for BT-12 cells (AID 1347112); also: nearly all actives have a fitted effect of over 55% in size
Procedure, shortened: as §1

[18] = qHTS of pediatric cancer cell lines to identify multiple opportunities for drug repurposing: Confirmatory screen for SJ-GBM2 cells (AID 1347116); also: nearly all actives have a fitted effect of over 60% in size
Procedure, shortened: as §4

[19] = qHTS of pediatric cancer cell lines to identify multiple opportunities for drug repurposing: Confirmatory screen for BT-37 cells (AID 1347117); also: nearly all actives have a fitted effect of over 55% in size
Procedure, shortened: as §1

[20] = qHTS of pediatric cancer cell lines to identify multiple opportunities for drug repurposing: Confirmatory screen for MG 63 (6-TG R) cells (AID 1347119); also: nearly all actives have a fitted effect of over 55% in size; also: potency is read from the fitted curve at half-maximal effect
Procedure, shortened: as §1

Row | Structure (SMILES) | Potency [1] | Potency [2] | Potency [3] | Potency [4] | Potency [5] | Potency [6] | Potency [7] | Potency [8] | Potency [9] | Potency [10] | Potency [11] | Potency [12] | Potency [13] | Potency [14] | Potency [15] | Potency [16] | Potency [17] | Potency [18] | Potency [19] | Potency [20]
1 | CN1C(=O)CN=C(c2ccccc2)c2cc([N+](=O)[O-])ccc21 | inactive | inactive | inactive | inactive | inactive | inactive | inactive | inactive | inactive | – | – | – | – | – | – | – | – | – | – | –
2 | Nc1ccccc1C(=O)OCC(O)CO (stereo unspecified) | inactive | inactive | inactive | inactive | inactive | inactive | inactive | inactive | inactive | – | – | – | – | – | – | – | – | – | – | –
3 | CCOC(=O)NC(O)C(Cl)(Cl)Cl (stereo unspecified) | inactive | inactive | inactive | inactive | inactive | inactive | inactive | inactive | inactive | – | – | – | – | – | – | – | – | – | – | –
4 | C[N+](C)(C)CCOC(=O)C(O)(c1ccccc1)c1ccccc1 | inactive | inactive | inactive | inactive | inactive | inactive | inactive | inactive | inactive | – | – | – | – | – | – | – | – | – | – | –
5 | CCCC[N+]1(C)[C@@H]2CC(OC(=O)[C@H](CO)c3ccccc3)C[C@H]1[C@@H]1O[C@@H]12 (stereo partly specified) | inactive | inactive | inactive | inactive | inactive | inactive | inactive | inactive | inactive | – | – | – | – | – | – | – | – | – | – | –
6 | CCCCC1C(=O)NC(=O)N(C2CCCCC2)C1=O (stereo unspecified) | inactive | inactive | inactive | inactive | inactive | inactive | inactive | inactive | inactive | – | – | – | – | – | – | – | – | – | – | –
7 | COCC(=O)N(c1c(C)cccc1C)C(C)C(=O)OC (stereo unspecified) | inactive | inactive | inactive | inactive | inactive | inactive | inactive | inactive | inactive | – | – | – | – | – | – | – | – | – | – | –
8 | O=c1n(Cl)c(=O)n(Cl)c(=O)n1Cl | inactive | inactive | inactive | inactive | inactive | inactive | inactive | inactive | inactive | – | – | – | – | – | – | – | – | – | – | –
9 | CCC1(CC)C(=O)NC(=O)NC1=O | inactive | inactive | inactive | inactive | inactive | inactive | inactive | inactive | inactive | – | – | – | – | – | – | – | – | – | – | –
10 | O=C(O)Cc1ccccc1 | inactive | inactive | inactive | inactive | inactive | inactive | inactive | inactive | inactive | inactive | inactive | inactive | inactive | inactive | – | – | – | – | – | –
11 | CC(Cc1ccc2c(c1)OCO2)NO (stereo unspecified) | inactive | inactive | inactive | inactive | inactive | inactive | inactive | inactive | inactive | – | – | – | – | – | – | – | – | – | – | –
12 | NC(=O)OCCCc1ccccc1 | inactive | inactive | inactive | inactive | inactive | inactive | inactive | inactive | inactive | – | – | – | – | – | – | – | – | – | – | –
13 | COc1ccc(CN2CCNCC2)c(OC)c1OC | inactive | inactive | inactive | inactive | inactive | inactive | inactive | inactive | inactive | – | – | – | – | – | – | – | – | – | – | –
14 | COC(=O)C1=CCCN(C)C1 | inactive | inactive | inactive | inactive | inactive | inactive | inactive | inactive | inactive | inactive | – | inactive | inactive | inactive | inactive | 18.5 µM (active) | inactive | inactive | inactive | inactive
15 | COc1ccc2c(C(=O)c3ccc(Cl)cc3)c(C)n(CC(=O)O)c2c1 | inactive | inactive | inactive | inactive | inactive | – | inactive | inactive | – | 7.37 µM (active) | inactive | inactive | inactive | inactive | inactive | 10.4 µM (active) | inactive | inactive | inactive | inactive
16 | COc1ccc(OC)c(CC(C)N)c1 (stereo unspecified) | inactive | inactive | inactive | inactive | inactive | inactive | inactive | inactive | inactive | – | – | – | – | – | – | – | – | – | – | –
17 | NCc1cccnc1 | inactive | inactive | inactive | inactive | inactive | inactive | inactive | inactive | inactive | – | – | – | – | – | – | – | – | – | – | –
18 | COc1ccc(C(=O)N2CCCC2=O)cc1 | inactive | inactive | inactive | inactive | inactive | inactive | inactive | inactive | inactive | inactive | – | inactive | inactive | inactive | – | – | – | – | – | 29.3 µM (active)
19 | CNC(=O)Oc1cccc2ccccc12 | inactive | inactive | inactive | inactive | inactive | inactive | inactive | inactive | inactive | – | – | – | – | – | – | – | – | – | – | –
20 | Oc1c(Br)cc(Br)cc1Br | inactive | inactive | inactive | inactive | inactive | inactive | inactive | inactive | inactive | – | – | – | – | – | – | – | – | – | – | –
21 | CC(C)C(Br)C(=O)NC(N)=O (stereo unspecified) | inactive | inactive | inactive | inactive | inactive | inactive | inactive | inactive | inactive | – | – | – | – | – | – | – | – | – | – | –
22 | COP(=S)(OC)Oc1ccc(Sc2ccc(OP(=S)(OC)OC)cc2)cc1 | inactive | inactive | inactive | inactive | inactive | inactive | inactive | inactive | inactive | – | – | – | – | – | – | – | – | – | – | –
23 | O=C(O)CCCCCCNC1c2ccccc2CCc2ccccc21 | inactive | inactive | inactive | inactive | inactive | inactive | inactive | inactive | inactive | – | – | – | – | – | – | – | – | – | – | –
